# According to ChEMBL document CHEMBL4513146, “CO-ADD screening of Karazin Kharkiv National University (Ukraine) compounds”:
# Measured potencies and affinities stand elsewhere.
# Key:
# Klebsiella pneumoniae = details: Concentration 32 ug.mL-1;; ASSAY_TEST Inhibition of Bacterial Growth; detection method Absorption (OD600); MEDIA CAMHB; plate type 384well; NBS; CORNING #3640; time 18 hr
# Candida albicans = details: Concentration 32 ug.mL-1; ASSAY_TEST Inhibition of Fungal Growth; detection method Absorption (OD530)
# Cryptococcus neoformans = details: Concentration 32 ug.mL-1; ASSAY_TEST Inhibition of Fungal Growth; detection method Resazurin; Absorption (OD600-OD570); plate type 384well; NBS; CORNING #3640
SMILES,Inhibition (Klebsiella pneumoniae) [%],Inhibition (Candida albicans) [%],Inhibition (Cryptococcus neoformans) [%]
Cc1ccc(NC(=O)CSc2nnc3ccc(C(=O)Nc4cccc(F)c4)cn23)c(C)c1,2.38,9.81,-2.98
Cc1ccc(-c2cc3c4nnc(CCC(=O)NCCCc5ccccc5)n4ccn3n2)cc1C,12.56,-0.09,-29.9
COc1cccc(-n2ccn3c(SCC(=O)c4ccc(Br)cc4)nnc3c2=O)c1,9.61,5.24,-5.95
Cc1ccc(Sc2nccn3c(=O)n(CC(=O)Nc4ccccc4Br)nc23)c(C)c1,1.33,1.01,-20.06
O=C(Cn1nc2ccc(-c3ccc(Cl)cc3)nn2c1=O)N1CCN(c2ccc(F)cc2)CC1,-0.53,2.31,-8.76
COc1ccc(OC)c(NC(=O)Cn2nc3c4cc(-c5ccc(C)c(C)c5)nn4ccn3c2=O)c1,5.66,5.32,-22.06
COc1cccc(-n2ccn3c(SCC(=O)NCc4ccc(Cl)cc4)nnc3c2=O)c1,6.58,0.82,-6.96
CCC(C)NC(=O)Cn1c(=O)c2nnc(C)n2c2ccccc21 (stereo not given),11.59,0.05,-11.45
Cc1ccc(-c2cc3c4nn(CC(=O)Nc5ccc(Br)cc5)c(=O)n4ccn3n2)cc1C,-3.52,9.45,-8.46
CCc1ccccc1NC(=O)Cn1nc2c(Sc3ccc(C)cc3C)nccn2c1=O,5.69,0.47,-23.87
Cc1ccc(CNC(=O)Cn2nc3c(N4CCN(c5ccccc5C)CC4)nccn3c2=O)cc1,0.81,26.17,-8.71
COc1ccc(NC(=O)Cn2nc3c(N4CC(C)CC(C)C4)nccn3c2=O)c(OC)c1 (stereo not given),17.76,1.51,-7.52
COc1ccc(-c2cc3c4nn(CC(=O)Nc5cc(Cl)ccc5C)c(=O)n4ccn3n2)cc1,1.98,1.63,-6.61
CCCN(C)c1nccn2c(=O)n(CC(=O)Nc3cccc(Br)c3)nc12,8.58,1.99,-9.25
Cc1ccc(NC(=O)CSc2nc3ccccc3n3cnnc23)c(Br)c1,0.14,3.27,-26.85
Cc1ccc2c(c1)N(C(=O)Cn1nc3ccc(Sc4ccccc4)nn3c1=O)CCO2,4.6,-1.78,-5.73
CC(C)c1ccc(CNC(=O)CCc2nnc3c(N4CCCCC4)nc4ccccc4n23)cc1,8.5,0.52,-24.76
CC(C)c1ccc(Oc2nc3ccccc3n3c(=O)n(CC(=O)Nc4ccc5c(c4)OCO5)nc23)cc1,7.45,1.68,-13.49
COc1ccc(-c2cc3c4nn(CC(=O)Nc5ccc(OC)c(Cl)c5)c(=O)n4ccn3n2)cc1,-0.45,32.01,-18.43
Cc1ccccc1Oc1nc2ccccc2n2c(=O)n(CC(=O)Nc3ccccc3C(F)(F)F)nc12,7.22,11.93,-23.01

SMILES,Inhibition (Klebsiella pneumoniae) [%],Inhibition (Candida albicans) [%],Inhibition (Cryptococcus neoformans) [%]
Cc1cc(C)c(NC(=O)CSc2nnc3c4cc(-c5ccccc5)nn4ccn23)c(C)c1,10.34,10.47,-13.87
Cc1ccc(NC(=O)CSc2nnc3c(=O)n(-c4ccccc4)ccn23)c(C)c1,-2.79,2.18,-11.34
O=C(Cn1nc2ccc(Sc3cccc(F)c3)nn2c1=O)NCc1ccc(Cl)cc1,0.3,1.92,-3.51
COc1cc(NC(=O)Cn2nc3ccc(SC(C)(C)C)nn3c2=O)cc(OC)c1OC,14.77,0.63,-18.78
Cc1cccc(Cn2nc3n(CCc4ccccc4)c(=O)c4sccc4n3c2=O)c1,3.95,-1.37,-11.78
COc1ccc(-c2cc3c4nn(CC(=O)N5CCCc6ccccc65)c(=O)n4ccn3n2)cc1,10.34,3.82,-13.79
COc1ccc(-c2cc3c4nnc(SCC(=O)Nc5cc(F)ccc5C)n4ccn3n2)cc1,-19.37,1.81,-16.34
COc1ccc(NC(=O)Cn2nc3ccc(SC4CCCCC4)nn3c2=O)c(OC)c1,4.32,-0.43,-25.29
O=C(Cn1nc2nc(Nc3ccc(F)cc3)ccn2c1=O)Nc1ccc(F)cc1,8.54,3.4,-2.56
Cc1nnc2ccc(S(=O)(=O)N(Cc3ccc(F)cc3)c3ccc(Cl)cc3)cn12,9.19,1.14,-10.26
CCOc1ccc(C(=O)Cn2nc3n(CCC(C)C)c(=O)c4sccc4n3c2=O)cc1,4.69,2.69,-12.75
CCCn1c(=O)c2sccc2n2c(=O)n(Cc3ccc(Cl)cc3)nc12,4.43,0.41,-22.99
COc1ccc(CNC(=O)Cn2nc3c(Oc4ccccc4C)nccn3c2=O)cc1,7.26,-2.47,-8.82
Cc1ccc(NC(=O)Cn2nc3c(SC4CCCCC4)nccn3c2=O)cc1F,13.26,-0.51,-26.18
CCOC(=O)N1CCN(C(=O)CCc2nnc3c4cc(-c5ccccc5)nn4ccn23)CC1,14.35,1.03,-14.62
O=c1c2nn(Cc3ccc([N+](=O)[O-])cc3)c(=O)n2ccn1-c1ccccc1,13.17,3.56,-7.73
O=C(Cn1nc2c(Sc3ccccc3)nccn2c1=O)Nc1ccc2c(c1)OCO2,1.19,12.77,-5.13
Cc1ccc(-c2ccc3nn(Cc4nc(-c5ccc(OC(F)(F)F)cc5)no4)c(=O)n3n2)cc1,-0.72,49.09,-8.92
Cc1ccc(N(Cc2ccccc2)S(=O)(=O)c2ccc3nncn3c2)cc1F,4.64,0.48,-7.94
O=C(Cn1nc2c(N3CCOCC3)nccn2c1=O)NCc1ccc(C(F)(F)F)cc1,3.05,1.76,-5.37

SMILES,Inhibition (Klebsiella pneumoniae) [%],Inhibition (Candida albicans) [%],Inhibition (Cryptococcus neoformans) [%]
COc1ccc(-c2cc3c4nn(CC(=O)Nc5ccc(OC)cc5OC)c(=O)n4ccn3n2)cc1,12.55,0.69,-8.54
CCc1nnc2c(S(=O)(=O)N(Cc3cccc(C)c3)c3ccc(C(C)C)cc3)cccn12,14.47,4.99,-9.13
COc1ccc(NC(=O)c2ccc3nn(CC(=O)Nc4ccc(C(C)=O)cc4)c(=O)n3c2)cc1,4.63,12.89,-6.52
COc1ccc(-n2ccn3c(-c4ccc([N+](=O)[O-])cc4)nnc3c2=O)cc1,13.7,-0.61,-26.2
COc1ccc(-c2cc3c4nn(CC(=O)Nc5ccc(C)cc5)c(=O)n4ccn3n2)cc1,7.98,8.11,-26.93
Cc1nnc2ccc(S(=O)(=O)N(Cc3ccccc3F)c3cccc(Cl)c3)cn12,8.99,-0.66,-11.57
Cc1ccc(Oc2nccn3c(=O)n(CC(=O)Nc4ccccc4F)nc23)cc1,2.86,5.88,-5.76
CCc1nnc2c(SCC(=O)Nc3cccc(C(C)=O)c3)nc3ccccc3n12,17.43,-0.1,-10.94
CC(C)c1nnc2c(SCC(=O)Nc3ccc(C#N)cc3)nc3ccccc3n12,10.23,0.55,-7.9
Cc1cc2nn(CC(=O)Nc3cccc(C)c3C)c(=O)n2c(Nc2ccc(F)c(C)c2)n1,8.99,3.16,-7.96
CCCN(C)c1nccn2c(=O)n(CC(=O)Nc3cccc(C(F)(F)F)c3)nc12,7.15,-0.05,-3.78
CC(C)(C)NC(=O)Cn1nc2n(Cc3ccco3)c(=O)c3sccc3n2c1=O,9.07,1.61,-14.16
O=C(CSc1nnc2c3cc(-c4ccc(F)cc4)nn3ccn12)NCc1ccc(Cl)cc1,0.77,7.94,-17.49
Cc1ccc(N(Cc2cc(F)cc(F)c2)S(=O)(=O)c2cccn3c(C)nnc23)cc1,11.68,5.37,-9.88
COc1ccc(NC(=O)Cn2nc3c(Oc4cccc(OC)c4)nccn3c2=O)cc1,3.68,3.75,-7.1
O=c1n(Cc2cc(F)cc(F)c2)nc2ccc(-c3ccccc3)nn12,18.79,0.55,-16.53
COc1cccc(-n2ccn3c(SCC(=O)Nc4ccccc4Cl)nnc3c2=O)c1,9.92,1.92,-13.6
Cc1ccc(Cl)cc1NC(=O)CSc1nnc2ccc(C(=O)Nc3cccc(F)c3)cn12,3.53,4.15,-1.38
COc1cc(NC(=O)CSc2nnc3c(=O)n(-c4ccc(C)c(C)c4)ccn23)cc(OC)c1,2.77,1.66,-9.37
COc1ccc(-c2cc3c4nn(CC(=O)Nc5cc(C)ccc5OC)c(=O)n4ccn3n2)cc1,8.5,13.11,-15.79
